FLuc counter: counter-screen for miR-21 project: firefly luciferase inhibitors or activators. purified FLuc, Km substrates, luminescence inhibition. Potency, µM (doses to about 57.5 µM), inactives show at the highest dose activity change, negative = inhibition, most hits filed as inhibitors. 360,000 compounds, 6.9% hits. AID 588342;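 further: plate controls were vehicle for no effect and reference inhibitor for full effect; nearly all actives have a fitted effect of over 55% in size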
Target sequence (P08659 whole entry, looked up): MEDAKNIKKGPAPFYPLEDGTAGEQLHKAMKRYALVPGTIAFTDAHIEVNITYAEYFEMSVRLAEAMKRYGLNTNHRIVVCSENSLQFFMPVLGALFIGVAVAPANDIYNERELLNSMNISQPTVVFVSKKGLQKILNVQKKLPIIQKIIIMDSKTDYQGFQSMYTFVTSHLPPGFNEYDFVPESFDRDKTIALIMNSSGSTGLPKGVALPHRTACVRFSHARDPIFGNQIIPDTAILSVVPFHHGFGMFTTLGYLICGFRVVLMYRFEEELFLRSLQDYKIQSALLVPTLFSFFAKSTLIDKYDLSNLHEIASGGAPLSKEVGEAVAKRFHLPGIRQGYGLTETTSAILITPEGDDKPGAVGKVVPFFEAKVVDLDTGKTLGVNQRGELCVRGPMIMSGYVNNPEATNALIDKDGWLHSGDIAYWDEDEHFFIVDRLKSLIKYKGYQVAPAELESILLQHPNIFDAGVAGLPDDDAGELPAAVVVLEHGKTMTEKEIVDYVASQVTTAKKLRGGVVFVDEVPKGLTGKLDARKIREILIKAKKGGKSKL
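Purified P. pyralis luciferase, 10 nM final, with Km-level 10 uM D-luciferin and 10 uM ATP in 50 mM Tris acetate pH 7.5, 10 mM Mg acetate, 0.01% Tween-20, 0.05% BSA; 6-point qHTS titration about 60 µM downward; luminescence read.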
Rab9 promoter act: Rab9 promoter activation. Huh7 Rab9 promoter-luciferase reporter, luminescence, 24 h. Potency, µM (highest dose often 9.22 µM), for the others: top-dose activation, negative = inhibition, usual class: activators. 320,000 compounds, 2.8% hits; further: % of control where 0% means no effect; nearly all actives have a fitted effect of over 60% in size
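Promoter activation is measured as luciferase luminescence in Huh7 cells stably transfected with a Rab9 promoter–luciferase construct, following 24 h compound exposure at 37 °C and 10 min reagent incubation at ambient temperature.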
NPC1 prom act: activates the NPC1 promoter | 320,000 compounds, 2.4% hits | Potency, µM (highest dose often 9.22 µM), inactives show top-dose activation, most hits filed as activators | Huh7 NPC1 promoter luciferase reporter, 24 h; further: % of control where 0% means no effect; nearly all actives have a fitted effect of over 60% in size
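Cells: Huh7 expressing luciferase under the NPC1 promoter, 1500/well. Seeded 2 h, compound added, incubated 24 h at 37 °C. Luciferase reagent, 10 min ambient, then luminescence.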
ELG1 genotoxic: genotoxicity induction in ELG1-luciferase HEK293T cells; HEK293T ELG1-luciferase reporter, luminescence, 16 h; Potency, µM (doses to about 46 µM), for inactives: top-dose activity change, positive = activation, actives largely listed as activators; 330,000 compounds, 1.3% hits; AID 504466; further: % of control where 0% means no effect; nearly all actives have a fitted effect of over 60% in size
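HEK293T cells expressing luciferase-tagged ELG1 were exposed to compound or DMSO vehicle for 16 hr at 37 °C and 5% CO2. Luciferase activity was then measured with ONE-Glo after 30 min at room temperature.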
SMN2 splice enh: increases expression of the SMN2 splice variant | HEK293 SMN2-luciferase splicing reporter, luminescence, 30-36 h | Potency, µM (titrated, usually from 46.1 µM), inactives show at the top dose activity change, positive = activation, hits mostly activators | 210,000 compounds, 2.8% hits; further: % of control where 0% means no effect; nearly all actives have a fitted effect of over 55% in size
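HEK293 cells carry an SMN2 minigene-luciferase reporter in which exon 7 inclusion puts luciferase in frame. Cells were seeded at 2000 cells/well, attached for 10-12 hours, then exposed to compounds for 30-36 hours at 37C before ONE-Glo luminescence.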
ELG1 repair inh: blocks ELG1-dependent DNA repair in HEK293T cells | HEK293T ELG1-luciferase reporter, luminescence, 16 h; DNA damage induced by 5-fluorouridine | Potency, µM (titrated, usually from 46.1 µM), for inactives: at the highest dose activity change, negative = inhibition, actives largely listed as inhibitors | 330,000 compounds, 2.3% hits; further: on the % scale 0 is the no-effect control and ±100 the full control effect; nearly all actives have a fitted effect of over 55% in size
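DMSO vehicle served as the neutral condition. Each well held 2,000 cells given 5-fluorouridine plus compound; after 16 hr at 37 °C/5% CO2, ONE-Glo was added and luciferase measured 30 min later.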
An asterisk follows results filed as active; ? = inconclusive; nt = not tested or not shown; [ ] = another dose, or the depositor's remark. Sampled rows, rich in hits. Any-hit rate of the full collection: about 9.4%. The call rests on the fitted dose curve; in most records, active means well fitted curve in the direction sought with a large enough effect; inconclusive means small, poorly fitted or top-dose-only effect, or another doubt; inactive means no such curve, though single readings can be large; an effect the other way counts as inactive or inconclusive. Potency means the concentration at half of the fitted maximal effect.

SMILES | FLuc counter | Rab9 promoter act | NPC1 prom act | ELG1 genotoxic | SMN2 splice enh | ELG1 repair inh
COc1cc(OC)cc(-c2c(C#Cc3ccsc3)c3cc(-c4cc(F)cc(F)c4)ccc3n2C)c1 | nt | nt | nt | 7% | nt | 17%
CCOc1cc(/C=N\Nc2nc(-c3ccc(C)cc3)c(NC(C)=O)s2)ccc1O | 27µM* | -3% | 0% | 0% | nt | 9%
O=C(O)c1ccc(N=NN2CCCCCC2)cc1 | 11µM* | 0.32µM* | ? | 7% | 4.5µM* | ?
Cc1nnc(SC(C)C(=O)Nc2ccc3c(c2)OCCO3)s1 (stereo not drawn) | ? | -2% | 1% | 5% | 22% | 5%
CCOC(=O)c1c(C)[nH]c(C)c1C(=O)CSc1nnc(-c2ccco2)n1Cc1ccccc1 | -1% | -2% | 9% | -30% | 35µM* | ?
COc1cc([N+](=O)[O-])ccc1NC(=O)N1CCCCCC1 | -14% | 8% | -12% | -17% | nt | ?
C/C(=N\NC(=O)c1ccc(NS(=O)(=O)c2cccs2)cc1)c1ccccn1 | ? | -3% | -8% | 6% | nt | 3.7µM*
COc1ccc(/C=N/N=C/c2ccc(OC)c(O)c2)cc1O | 24µM* | 3% | -1% | -1% | 0% | -15%
O=C(CSc1nc2ccccc2o1)N/N=C/c1ccccc1 | -2% | 1% | -2% | 16% | -4%[1.84 µM] | ?
Cc1csc(NC(=O)c2cccn2C)n1 | 8.5µM* | 2.2µM* | 3.5µM* | ? | 16µM* | ?
O=C(C1CCC(Cn2c(=O)c3sccc3n(Cc3cccc(F)c3)c2=O)CC1)N1CCCCC1 (stereo not drawn) | -12% | nt | nt | nt | nt | nt
CCCCNC(=S)NNC(=O)c1csc(CC)c1 | -14% | 23% | 0% | 2% | 12% | 18%
CCC(C)NC(=O)Cn1c(-c2cccs2)cc2cc(Cl)ccc21 (stereo not drawn) | 0% | nt | nt | nt | nt | nt
COc1ccc(NC(=O)c2ccccn2)cc1OC | 17µM* | 4µM* | ? | ? | ? | ?
O=C(Nc1ccccc1-c1nc2ccccc2s1)c1ccc(Br)o1 | 3% | 0% | 0% | -1% | -24% | -21%
Cc1ccc(-c2nc3[nH]c(=O)cc(NC(=O)c4cccs4)n3n2)cc1 | 13µM* | -6% | -17% | -1% | nt | -20%
CC(C)Oc1cc(O)c2c(c1)OCC=C2CCC(=O)O | nt | nt | nt | nt | 10%[9.22 µM] | nt
Cc1ccc2scc(N3CCCC(C)C3)c(=O)c2c1 (stereo not drawn) | 0.76µM* | nt | nt | nt | nt | nt
O=S1(=O)c2ccccc2N(Cc2cccc(F)c2)c2ccccc21 | -20% | nt | nt | nt | nt | nt
O=C1C2C3C=CC(CC3)C2C(=O)N1/N=C/c1c[nH]c2ccccc12 (stereo not drawn) | 9.5µM* | ? | ? | 25% | 92% | ?
COc1cc(C(=O)NC23CC4CC(CC(C4)C2)C3)cc(OC)c1OC | -1% | -5% | -1% | 3% | nt | 10%
O=C(Nc1nc(-c2ccccn2)cs1)c1ncc(Cl)c(Cl)c1Cl | ? | -2% | -5% | -10% | -10% | 2%
CC(C)C[C@H](NC(=O)[C@H](CCCCN)NC(=O)[C@H](CCCNC(=N)N)NC(=O)[C@H](C)NC(=O)[C@H](CO)NC(=O)[C@H](CCCCN)NC(=O)[C@H](CCCNC(=N)N)NC(=O)[C@H](C)NC(=O)CNC(=O)[C@@H](NC(=O)[C@H](Cc1ccccc1)NC(=O)CNC(=O)CNC(=O)[C@@H](N)Cc1ccccc1)[C@H](C)O)C(=O)N[C@@H](C)C(=O)N[C@@H](CC(N)=O)C(=O)N[C@@H](CCC(N)=O)C(=O)O | nt | nt | nt | nt | 2% | nt
COC(=O)c1ccccc1NCC(=O)c1ccc(OC)cc1 | ? | 29% | ? | 7% | nt | ?
COCCNC(=S)N/N=C(\C)c1ccccc1OC | 5% | -1% | 6% | -1% | 18% | -1%
SMILES | FLuc counter | Rab9 promoter act | NPC1 prom act | ELG1 genotoxic | SMN2 splice enh | ELG1 repair inh
CCc1c(C)nc2cc(-c3cccc(Br)c3)[nH]n2c1=O | 12µM* | ? | ? | 11% | nt | ?
Cc1ccc2oc3c(c(=O)c2c1)C1(C(=O)N(C)c2ccccc21)N(CCCO)C3=O (stereo not drawn) | -1% | nt | nt | nt | 5% | nt
C/C(=N\NC(=O)C1CCCC1)c1ccc(Cl)cc1 | -14% | 12% | 12% | 20% | nt | ?
CCCOc1ccc(C(=O)Nc2ccc(Cl)c(-c3nc4ncccc4o3)c2)cc1 | ? | nt | nt | nt | -3% | nt
CCc1cccc(-n2nnc(-c3nsc(NC(=O)c4cccc(OC)c4)n3)c2C)c1 | -2% | nt | nt | nt | nt | nt
CC(=O)Nc1cccc(-c2nnc(SCC(=O)c3cc([N+](=O)[O-])ccc3Cl)o2)c1 | ? | nt | nt | nt | -5% | nt
O=C(CSc1nnc2ccc3ccccc3n12)c1ccc(F)cc1 | 6.7µM* | ? | 29% | nt | nt | nt
C=CCSc1nnc(-c2ccc(Cl)cc2Cl)o1 | 1.3µM* | 0.45µM* | 0.71µM* | ? | ? | ?
COc1cc2c(cc1OC)C(COc1ccc3c(C)cc(=O)oc3c1)N(C(=O)c1ccccc1F)CC2 (stereo not drawn) | 1% | nt | nt | nt | 4% | nt
COc1ccc(C(=O)Nc2ccc([N+](=O)[O-])cn2)cc1OC | -11% | 21% | 4% | -1% | -2% | ?
Cc1onc(-c2ccccc2)c1-c1csc(N/N=C/c2ccccc2)n1 | -9% | 0% | -2% | -7% | nt | ?
C/C(=N/NC(=O)c1cccs1)c1ccco1 | 17µM* | ? | 28% | ? | ? | ?
CCOc1cc2c(cc1OCC)CN(C(=O)c1cccc(S(=O)(=O)N3CCCC3)c1)CC2 | 3% | -10% | -2% | -1% | nt | ?
Cc1ccc(NC(=O)N(Cc2ccc3c(c2)OCO3)Cc2cc3cc4c(cc3[nH]c2=O)OCCO4)cc1 | 0% | -2% | 1% | -6% | -14% | 21µM*
O=C(C1CC(c2ccccc2O)=NO1)N1CCCCC1 (stereo not drawn) | 15µM* | 4.5µM* | ? | 13µM* | 0.16µM* | ?
Cc1cc(O)cc(O)c1C=NCc1ccco1 | 0% | 4% | 1% | -3% | -1%[1.84 µM] | ?
